The full list was thinned out, with hits kept by preference.
Integrin act MD = integrin-mediated muscular dystrophy alleviation activation. alpha7betagal myoblasts, beta-gal FDG fluorescence, 48 h. Potency, µM (series often up to 38.3 µM), actives largely listed as activators. 350,000 compounds, 0.064% hits; also: nearly all actives have a fitted effect of over 60% in size
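Alpha7betagal+/- myoblasts (passage 13) were plated 16-24 hr, then exposed to compounds (1:260 dilution of DMSO stock) for 48 hours at 37C. After MPER lysis, β-galactosidase reporter activity was read as FDG fluorescence (ex 480/em 540) after 30 minutes.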
RORg inh = ROR gamma (mouse) transcription inhibition | P51450 | Drosophila S2 Gal4-RORgamma UAS-luciferase reporter, 20 h | Potency, µM (top dose mostly 53.6 µM), actives largely listed as inhibitors | 310,000 compounds, 5.4% hits | AID 2551; also: nearly all actives have a fitted effect of over 60% in size
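Drosophila Schneider cells stably carrying a metallothionein-driven Gal4 DBD–ROR gamma fusion and a UAS-Photinus luciferase reporter were exposed to compound for 1 hr, then induced with copper sulfate (700 uM final) for 20 hr at ambient temperature before luminescence reading.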
Gal4-VP16 FLuc = inhibits Gal4-VP16 luciferase reporter, ROR gamma counter-screen; Drosophila S2 Gal4-VP16 UAS-luciferase, luminescence, 20 h; Potency, µM (highest dose often 53.6 µM), usual class: inhibitors; 310,000 compounds, 3.5% hits;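 also: Gal4-VP16 expression switched on by copper sulfate through the metallothionein promoter; nearly all actives have a fitted effect of over 50% in size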
Giardia killer = kills Giardia lamblia. 340,000 compounds, 0.15% hits. Giardia lamblia trophozoite viability. activity change, % at 7.66 µM, hits read low; in the data active = activity change below about -80%; inconclusive = between about -30% and that limit;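 also: parasites exposed to compound for two days anaerobically before the ATP read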
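Trophozoite viability was measured as ATP-dependent luminescence, read 15-30 min after reagent addition. Before that, parasites at 100 cells/well were exposed to compounds for 48 h, anaerobically, at 37 deg C.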
ERG Ets-DNA blk = ERG Ets/DNA interaction inhibition; fluorescence polarization, His-ERG Ets domain / labelled DNA; Potency, µM (top dose mostly 76.9 µM), usual class: inhibitors; P11308; 370,000 compounds, 0.028% hits; active = well fitted inhibition curve with a large enough effect in the polarisation, with a control signal flat; inconclusive = small, poorly fitted or top-dose-only effect, or effect the other way, or a change in a side signal; inactive = no such curve, though single readings can be large or run the other way; the % refers to the polarisation;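 also: polarization taken with two DNA probes labelled with fluorescein and Texas red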
Target sequence (P11308 whole entry, looked up, the tested form may be a part): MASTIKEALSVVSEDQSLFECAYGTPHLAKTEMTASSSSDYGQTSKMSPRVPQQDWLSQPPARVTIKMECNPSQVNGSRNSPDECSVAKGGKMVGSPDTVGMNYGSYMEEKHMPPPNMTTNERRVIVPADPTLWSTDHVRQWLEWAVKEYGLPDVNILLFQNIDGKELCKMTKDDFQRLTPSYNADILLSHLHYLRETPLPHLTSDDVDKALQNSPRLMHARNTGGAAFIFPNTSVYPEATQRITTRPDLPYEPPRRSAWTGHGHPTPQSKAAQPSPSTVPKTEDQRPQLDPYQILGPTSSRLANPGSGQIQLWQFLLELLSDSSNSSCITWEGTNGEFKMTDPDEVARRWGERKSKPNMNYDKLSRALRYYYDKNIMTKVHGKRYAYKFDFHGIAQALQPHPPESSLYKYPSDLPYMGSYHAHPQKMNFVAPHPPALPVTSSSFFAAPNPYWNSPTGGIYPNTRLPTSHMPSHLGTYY
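His-tagged ERG Ets domain (1 uM in the protein solution; 300mM KCl, 50mM Tris-HCl, 1mM EDTA, 1mM DTT, pH 7.5) received compound, then a probe mix of 5 nM fluorescein-DNA and 100nM Texas-615-DNA. Fluorescence polarization was read for both dyes.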
Numbers stand for hits; i = inactive; ? = inconclusive; nt = not tested or not shown; [ ] = dose if it differs, or a comment. Unless noted, calls follow the shape of the dose curve; as a rule, active = well fitted curve in the direction sought with a large enough effect; inconclusive = small, poorly fitted or top-dose-only effect, or another doubt; inactive = no such curve, though single readings can be large; an effect the other way counts as inactive or inconclusive.

SMILES	Integrin act MD	RORg inh	Gal4-VP16 FLuc	Giardia killer	ERG Ets-DNA blk
Cc1ccc(C2CCN(C(=S)Nc3cccc(C)c3)C2)cc1 (centres undefined)	i	7.9µM	i	i	i
COC1=CC(=O)OC(c2ccco2)C1 (centres undefined)	?	nt	nt	i	i
O=C(Nc1ccc(C(=O)N2CCCC2)cc1)C1CCC1	i	nt	nt	i	i
CCOc1ccc(NC(=S)NCc2ccco2)cc1	i	14µM	?	i	i
S=C(Nc1ccc(Cl)cc1)N1CCCC1	i	i	i	i	i
Cc1cc(C)cc(NC(=S)Nc2ccccn2)c1	i	1.1µM	4.5µM	i	i
CN1CCN(c2ccc(NC(=O)c3ccc4ccccc4c3)cc2)CC1	i	11µM	?	i	i
Cc1ccccc1C(=O)NCC(=O)NCC1(N2CCOCC2)CCCCC1	i	nt	nt	i	i
COc1cccc2cc(-c3ccnc(=S)[nH]3)oc12	nt	2.8µM	?	nt	nt
CC1CN=C(c2cccn2Cc2ccc(F)cc2Cl)O1 (centres undefined)	i	6.3µM	?	i	i
O=S(=O)(Nc1ncccn1)c1ccc(NC(=S)Nc2cccc(Cl)c2)cc1	nt	11µM	?	nt	nt
Cc1cc(-n2c(C)cc(C(=O)COc3cccnc3[N+](=O)[O-])c2C)no1	i	nt	nt	?	i
COc1cccc(C(=O)N2N=C(c3ccccc3)CC2(O)C(F)(F)F)c1 (centres undefined)	i	17.8µM	20µM	i	nt
COc1ccc(Cl)cc1C(=O)Nc1ccccc1N1CCCCC1	i	i	i	i	i
CN(C)c1ccc(/C=C2\SC(=O)N(CCc3nnc(N)s3)C2=O)cc1	i	2.5µM	4.5µM	?	i
O=[N+]([O-])c1ccc2c(c1)S(=O)(=O)C=C2	nt	0.63µM	?	nt	nt
Cc1noc(C)c1-c1ccc2ncnc(NC3CC3)c2c1	nt	i	i	nt	nt
CC(CCc1ccccc1)NC(=O)c1ccc(NC(=O)c2ccccc2)cc1 (centres undefined)	i	2.82µM	?	i	i
O=S(=O)(c1ccc(-c2csc(=Nc3ccc(F)cc3)n2CCCCCCO)cc1)N1CCCC1	nt	nt	nt	nt	i
CCNC(=S)N/N=C/c1cn(Cc2ccc(F)cc2)c2ccccc12	i	1.1µM	1.8µM	i	i
CO/N=C/C=C1/N(C)c2ccccc2C1(C)C	i	i	i	i	i
O=C1CCCC(O)=C1C1C2=C(CCCC2=O)OC2=C1C(=O)CCC2	i	i	i	i	i
O=C(NC(=S)Nc1ccccc1N1CCCC1)c1ccccc1[N+](=O)[O-]	i	2.8µM	4µM	i	i
Cc1cc(C(F)(F)F)nn1CC(=O)NNC(=S)NCC(C)C	i	7.1µM	i	i	i
CCCCC1=NN(C(=O)c2ccncc2)C(O)(C(F)(F)F)C1 (centres undefined)	i	i	?	i	i
SMILES	Integrin act MD	RORg inh	Gal4-VP16 FLuc	Giardia killer	ERG Ets-DNA blk
COc1ccc(S(=O)(=O)N(C)C[C@H]2Oc3ccc(NS(=O)(=O)c4ccc(F)cc4)cc3C(=O)N([C@H](C)CO)C[C@@H]2C)cc1	i	nt	nt	?	i
CCOC(=O)c1ccc(N2CN(CCc3ccccc3)CNC2=S)cc1	i	?	?	i	i
COc1ccc(/C=C/C(=O)NCC(=O)N/N=C/c2cc(Br)ccc2OC)cc1	i	i	i	i	i
NC(=O)N/N=C1\CCS(=O)(=O)c2ccc(F)cc21	i	i	i	i	i
O=C(Nc1cccc(NC(=O)c2ccc([N+](=O)[O-])o2)c1)c1ccco1	i	i	?	-85	i
COc1ccc(O)c(/C=N/NC(=O)c2ccc(CSc3nc(C)cc(C)n3)cc2)c1	i	1.3µM	2.5µM	i	i
Cc1cc(C)cc(NC(=S)N2CCN(c3ccccn3)CC2)c1	i	15.8µM	?	i	i
Cc1ccccc1-c1nc2c(=O)n(C)c(=O)nc-2n(C)n1	nt	nt	nt	-86.5	nt
O=C1/C(=C/c2cccnc2)SC(=S)N1CC1CCCO1 (centres undefined)	i	10µM	i	i	i
CC(C)Oc1cccc(-c2cc(C(=O)N3CCN(c4ncccn4)CC3)c3ccccc3n2)c1	nt	i	11µM	nt	nt
COc1ccc(NC(=S)NCc2ccco2)cc1	i	11µM	?	i	i
O=C1NC(=S)N(C(=O)c2ccc(F)cc2)/C1=C/c1cccnc1	i	i	i	i	i
O=C(CSc1nnc(-c2cccnc2)o1)Oc1ccccc1	i	i	i	i	i
C[n+]1c2n(c3ccccc31)N=C(c1cc(C(C)(C)C)c(O)c(C(C)(C)C)c1)CS2	i	?	7.9µM	i	i
C=CCN(Cc1nc(-c2ccccc2)no1)C(=O)c1ccc2c(c1)OCO2	i	i	i	i	i
Cc1cc(O)c(C(C)C)cc1Cl	nt	i	i	nt	nt
CCCCC(=O)Nc1ncc(Br)s1	i	i	i	i	i
COC(=O)c1cc2sc(C)cc2n1Cc1nc(-c2cccc(Br)c2)oc1C	nt	nt	nt	nt	i
CC[C@@H](NCCCn1cnc2c(SC)ncnc21)c1ccccc1	i	nt	nt	nt	nt
C/C(=N\NC(=O)c1ccc2c(c1)OCO2)c1cccnc1	i	?	i	i	i
O=C(NNC(=S)NC(=O)c1cccnc1)c1ccc(F)cc1	i	16µM	?	i	i
Cc1ccccc1NC(=S)NNC(=O)c1ccncc1	i	10µM	i	i	i
C=CCSc1nc(C)cc(C(=O)OCC)c1C#N	?	i	i	i	i
Cc1cc(C)nc(SCc2ccc(C(=O)N/N=C/c3cccc(O)c3O)cc2)n1	i	1.4µM	1.6µM	i	i
O=C(/C=C/c1ccco1)NC(=S)Nc1ccccc1N1CCOCC1	i	2.8µM	8.9µM	i	i
SMILES	Integrin act MD	RORg inh	Gal4-VP16 FLuc	Giardia killer	ERG Ets-DNA blk
Cc1nc2ccccc2n1Cc1n[nH]c(=S)n1-c1ccc(Cl)cc1	i	?	i	i	i
CCCc1nc2c(=O)n(C)c(=O)nc-2n(C)n1	i	1.41µM	2.82µM	?	i
COc1cccc2sc(Nc3nc(-c4ccccn4)cs3)nc12	nt	0.045µM	nt	nt	nt
C/C(CCN1CCCCc2nc(C)c(C)cc21)=N\OC[C@@H](O)COCc1ccco1	nt	i[10 µM]	i[10 µM]	nt	nt
CS(=O)(=O)c1ccc(C(=O)NCCN2C(=O)S/C(=C\c3cccnc3)C2=O)cc1[N+](=O)[O-]	i	5.62µM	?	i	i
CCOC(=O)C(CS)NCCN[C@@H](CS)C(=O)OCC (some centres undefined)	nt	i	i	nt	nt
CCCC(=O)OCC(=O)NCc1ccc(Cl)cc1	i	i	i	i	i
Cc1ccc(/C=N/NC(=O)c2nnn(-c3nonc3N)c2-c2ccccc2)o1	i	10µM	?	i	i
CC(C)Cn1c(Cc2ccccc2)n[nH]c1=S	i	4.5µM	i	i	i
CCc1ccc(C(=O)CSc2n[nH]c(-c3ccncc3)n2)cc1	i	i	11µM	i	i
O=C(Nc1ccc(NC(=O)c2cccc([N+](=O)[O-])c2)cc1)c1cccc([N+](=O)[O-])c1	i	i	i	i	i
Cc1cccc(C)c1NC(=O)N1CCC(C(N)=O)(N2CCCCC2)CC1	nt	nt	nt	nt	i

Screens from PubChem BioAssay.
